# Target: PUM1 PUF domain R5-PRR (Homo sapiens, UniProt Q14671 828-1176, C1007P;Q1011R)
# Assay: yeast three-hybrid, YBZ-1, SC-Leu-His + 0.5 mM 3-AT, 4 days
# Conditions: tags: N-Gal4 AD-HA kept; label: inside an RPR1-promoter hybrid RNA with tandem MS2 sites; ssRNA
# How it was run: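 The interaction score is the logarithmic change in variant frequency from input to selection. It uses log2, with a pseudocount of 1 for absent variants, and frequencies came from PCR-amplified, Illumina-sequenced repeat regions. The libraries were Pumilio-1 PUF domains randomized at the three base-contacting residues per repeat, co-expressed with matching RNA elements in strain YBZ-1 (LexA–MS2 coat fusion, HIS3 reporter). Plating lasted four days on SC-Leu (input) or SC-Leu-His + 0.5 mM 3-AT (selection).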
row,Sequence,binding signal
1,GGCUAGAACUAGUGGAUCCCCCGGCGCCCGGCGGCUCGAGCCCGGGUAAGUGUAAAUAGUCUGCAUGCCGCCGGGCGCCAUGCCUGCAGGUCGACUCUAGAAAACAUG,2.16 log2 enrichment (interaction score)
2,GGCUAGAACUAGUGGAUCCCCCGGCGCCCGGCGGCUCGAGCCCGGGUAAGUGUGAAUAGUCUGCAUGCCGCCGGGCGCCAUGCCUGCAGGUCGACUCUAGAAAACAUG,2.13 log2 enrichment (interaction score)
3,GGCUAGAACUAGUGGAUCCCCCGGCGCCCGGCGGCUCGAGCCCGGGUAAGUGUCAAUAGUCUGCAUGCCGCCGGGCGCCAUGCCUGCAGGUCGACUCUAGAAAACAUG,0.75 log2 enrichment (interaction score)
4,GGCUAGAACUAGUGGAUCCCCCGGCGCCCGGCGGCUCGAGCCCGGGUAAGUGUUAAUAGUCUGCAUGCCGCCGGGCGCCAUGCCUGCAGGUCGACUCUAGAAAACAUG,3.23 log2 enrichment (interaction score)

# — publication PMC8384837, “Expanding the binding specificity for RNA recognition by a PUF domain”
